The experiment deals with H9c2. The experiment is described as follows: cardiomyocyte survival under oxidative or metabolic stress – cell-based, panel, H9c2 and HL-1, ATP luminescence, set 2, SAR follow-up (AID 651871).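 Note: cells exposed to stressor for 2 h before ATP readout; reference of the scale not given here.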 Conditions: H9c2/HL-1 cardiomyocytes, H2O2 oxidative stress; with H2O2, run 3, at 79 µM (top of the series).

Molecules are shown by their SMILES. Several values for one entry are separate records, joined by “and”; a condition that tells them apart may be missing. Equal entries are not always repeated.

Consider `COc1ccc2nc(-c3cc(OC)c(OC)c(OC)c3)cc(C(=O)NCC(=O)Nc3ccc(C(C)=O)cc3)c2c1`, for which the activity (protection/inhibition) is 91.8% and 76.1%.
With `COc1ccc2c(c1OC)C(=O)N1c3ccccc3C(=O)N(Cc3cccc(Cl)c3Cl)C21` (centres undefined) the figure was 77.5% and 104% and 43.3%; with `COc1cc(-c2cc(C(=O)Nc3cccc(C(=O)NCc4ccccc4)c3)c3ccccc3n2)cc(OC)c1OC`, 95.7%; with `CCOC(=O)c1cccc(NC(=O)CNC(=O)c2cc(-c3cc(OC)c(OC)c(OC)c3)nc3ccccc23)c1`, 99%.

The values are drawn from PubChem BioAssay AID651871 (Sanford-Burnham Center for Chemical Genomics, 2012).
